High-throughput results (PubChem)
Only some compounds are listed: those with a hit (about 19% of all), similar ones and a draw of the others.
IL-1B inflam inh = qHTS for Inhibitors of Inflammasome Signaling: IL-1-beta AlphaLISA Primary Screen; THP-1 LPS/ATP IL-1B secretion, AlphaLISA, 16 h; hits give low values; activity change, % at 57.5 µM; 4.7% of 360,000 active; in the data active = activity change below about -50%; inconclusive = mostly about -30% to -49%
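THP-1 cells pretreated 1 hr with compounds (up to 57.5 uM final), then stimulated with LPS (250 ng/mL final) plus ATP (1.25 mM final); secreted IL-1B measured by AlphaLISA after 16 hr, decreased signal indicating inhibition.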
TDP1 cell CPT = qHTS for Inhibitors of human tyrosyl-DNA phosphodiesterase 1 (TDP1): qHTS in cells in presence of CPT. chicken DT40 Tdp1-/-;hTDP1 cells + 20 nM CPT, ATP luminescence, 48 h. Potency, µM (doses to about 46.2 µM), actives largely listed as inhibitors. 12% of 420,000 active; also: nearly all actives have a fitted effect of over 55% in size
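Cell growth measured by CellTiter-Glo luminescence after a minimum 48 h, 37 C compound exposure with 20 nM CPT in Tdp1-knockout DT40 cells stably expressing hTDP1, seeded 400/well; qHTS titration format.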
SW480 rereplic = A quantitative high throughput screen for small molecules that induce DNA re-replication in SW480 colon adenocarcinoma cells | Potency, µM (doses to about 46.1 µM), hits mostly activators | SW480 DNA re-replication, Hoechst DNA content imaging, 48 h | 1.8% of 340,000 active; also: nearly all actives have a fitted effect of over 55% in size
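Readout is total intensity of Hoechst-stained nuclei, excited at 405 nm and collected at 500-530 nm. Compound treatment lasted 48 hr at 37 C in 5% CO2 before staining.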
MCF10A rereplic = A quantitative high throughput screen for small molecules that induce DNA re-replication in MCF 10a normal breast cells | 2.9% of 350,000 active | Potency, µM (doses to about 46.1 µM), hits mostly activators | MCF 10A DNA re-replication, Hoechst nuclear intensity, 48 h; also: nearly all actives have a fitted effect of over 50% in size
DT40 TDP1 no CPT = qHTS for Inhibitors of human tyrosyl-DNA phosphodiesterase 1 (TDP1): qHTS in cells in absence of CPT | Potency, µM (titrated, usually from 46.2 µM), hits mostly inhibitors | DT40 Tdp1-/- hTDP1 cells, no CPT, ATP luminescence, 48 h | 15% of 420,000 active; also: nearly all actives have a fitted effect of over 55% in size
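Seeded 400 DT40-hTDP1 cells/well (vehicle DMSO, no 20 nM CPT); pinned compounds; ≥48 hr at 37 °C; CellTiter-Glo luminescence as viability measure.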
BCR signal inh = qHTS Assay to Find Inhibitors of Chronic Active B-Cell Receptor Signaling. Potency, µM (highest dose often 46.1 µM), usual class: inhibitors. ABC-DLBCL IkBa-CBG/CBR reporter, luminescence ratio, 4 h. 0.05% of 340,000 active. AID 493014, 2011; active = well fitted inhibition curve with a large enough effect in the signal ratio, with a control signal flat, not every such curve was filed as active; inconclusive = small, poorly fitted or top-dose-only effect, or effect the other way, or a change in a side signal; the % refers to the signal ratio
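Cell line TMD8 (human ABC DLBCL), stably expressing tet-inducible CBG68-IkBa fusion and CBR; IMDM/0.5% FBS; cpd up to 46 uM; dox induction, 4 h, 37C/5% CO2; dual luminescence; green/red ratio; MG132 control.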
Large screens that a line does not name were inactive; ! = repeats disagree. Unless noted, calls follow the shape of the dose curve; as a rule, active = well fitted curve in the direction sought with a large enough effect; inconclusive = small, poorly fitted or top-dose-only effect, or another doubt; inactive = no such curve, though single readings can be large; an effect the other way counts as inactive or inconclusive.

COc1ccc(OC)c(CN2CCCC(C(=O)N3CCCCC3)C2)c1 (configuration not stated)	none
CCCCN1C(=O)C(CC(=O)NCCCCc2ccccc2)CC(C(=O)N(C)C)=C1C (configuration not stated)	DT40 TDP1 no CPT inconclusive (no result: SW480 rereplic, MCF10A rereplic, BCR signal inh)
CCc1c(C)c2cc(Cl)c(O)c(CN3CCCC3)c2oc1=O	SW480 rereplic 20.6µM, MCF10A rereplic inconclusive
O=C(CCCN1C(=O)/C(=C\c2ccccc2)SC1=S)Nc1ccc(O)cc1	IL-1B inflam inh -104.9, TDP1 cell CPT inconclusive, SW480 rereplic inconclusive, MCF10A rereplic inconclusive, DT40 TDP1 no CPT 14.6µM, BCR signal inh inconclusive
CCn1c(CC(=O)Nc2ccc(C)cc2)nnc1SCC(=O)N1CCOCC1	none
CC(C)CC1=NN(C(=O)c2ccco2)C(O)(C(F)(F)F)C1 (configuration not stated)	DT40 TDP1 no CPT inconclusive
COc1cc(COCC(O)CN2CCN(CCN3C(=O)c4cccc5cccc(c45)C3=O)CC2)cc(OC)c1OC (configuration not stated)	IL-1B inflam inh inconclusive, TDP1 cell CPT 18µM, SW480 rereplic inconclusive, DT40 TDP1 no CPT 12µM, BCR signal inh inconclusive
COc1ccc(C(=O)C2CCCN(Cc3c[nH]c4ccccc34)C2)c(OC)c1 (configuration not stated)	IL-1B inflam inh inconclusive, TDP1 cell CPT 7.3µM, DT40 TDP1 no CPT 9.2µM
CCOC(=O)CNc1nc(C(C)(C)C)nc2c1nnn2Cc1ccccc1Cl	TDP1 cell CPT inconclusive, MCF10A rereplic inconclusive, DT40 TDP1 no CPT 26µM
O=C(NCCCN1CCOCC1)c1cccc(S(=O)(=O)N2CCOCC2)c1	none
Cc1cc(OCC(=O)N2CCc3ccccc3C2)c(C)cc1Br	IL-1B inflam inh -55, TDP1 cell CPT inconclusive, MCF10A rereplic inconclusive, DT40 TDP1 no CPT 16µM, BCR signal inh inconclusive
O=C(CCCC1=NS(=O)(=O)c2ccccc2N1)Nc1ccccc1	none
O=C(Nc1nc2ccc(F)cc2s1)c1cccc(S(=O)(=O)N2CCc3ccccc32)c1	DT40 TDP1 no CPT inconclusive, BCR signal inh inconclusive
COc1ccc(S(=O)(=O)N(Cc2nc(-c3ccc(Cl)cc3)no2)C2CCCCC2)cc1	TDP1 cell CPT 21µM, DT40 TDP1 no CPT 21µM (no result: IL-1B inflam inh, SW480 rereplic, MCF10A rereplic, BCR signal inh)
Cc1ccc(-n2nc3c(c2NC(=O)c2ccc4c(c2)OCO4)CS(=O)(=O)C3)cc1C	none
COc1cc(OC)cc(C(C(=O)NCc2ccccc2)N(Cc2ccco2)C(=O)c2ccno2)c1 (configuration not stated)	TDP1 cell CPT inconclusive, DT40 TDP1 no CPT 23.1µM
CCOc1ccc(CNS(=O)(=O)c2ccc3c(c2)CCCN3C(C)=O)cc1OC	TDP1 cell CPT inconclusive, DT40 TDP1 no CPT 18µM (no result: IL-1B inflam inh, SW480 rereplic, MCF10A rereplic, BCR signal inh)
COc1cc(=O)n2c(c1C(=O)NC(C)c1ccco1)CCN(C(=O)c1ccnc(Cl)c1)CC2 (configuration not stated)	none (no result: IL-1B inflam inh, SW480 rereplic, MCF10A rereplic, BCR signal inh)
Cc1cc(-n2c(C)cc(C(=O)CSc3nc4ccccc4c(=O)n3Cc3ccco3)c2C)no1	TDP1 cell CPT 23µM, DT40 TDP1 no CPT 21µM, BCR signal inh inconclusive
CCOC(=O)N1CCN(CC(O)COCc2cc(OC)c(OC)c(OC)c2)CC1 (configuration not stated)	MCF10A rereplic inconclusive
N#Cc1ccccc1NC(=O)COC(=O)CCc1ccccc1	none
O=C(c1ccc(-c2nc3ccccc3s2)o1)N1CCN(c2ccccc2O)CC1	TDP1 cell CPT 23µM, MCF10A rereplic inconclusive, DT40 TDP1 no CPT 21µM, BCR signal inh inconclusive
COC(=O)CC1C(=O)NCCN1C(=O)c1cc(OC)c(OC)cc1OC (configuration not stated)	none
O=C(CN1CCN(C(=O)c2ccc(-c3nc4ccccc4s3)o2)CC1)Nc1ccccc1Cl	TDP1 cell CPT inconclusive, MCF10A rereplic inconclusive, DT40 TDP1 no CPT inconclusive
CCc1ccc(C(=O)COC(=O)C(NC(=O)C2CCC(C)CC2)C(C)C)cc1 (configuration not stated)	DT40 TDP1 no CPT inconclusive (no result: IL-1B inflam inh, SW480 rereplic, MCF10A rereplic, BCR signal inh)
O=C(Nc1ccc(F)c(F)c1)c1cc(S(=O)(=O)NCc2ccc3c(c2)OCO3)ccc1F	none (no result: IL-1B inflam inh, SW480 rereplic, MCF10A rereplic)
O=C(Nc1ccncc1)c1cc(-c2ccccc2)nc2ccccc12	TDP1 cell CPT inconclusive, DT40 TDP1 no CPT 21µM (no result: SW480 rereplic, MCF10A rereplic, BCR signal inh)
O=S1(=O)N[C@H](Cc2ccccc2)COc2cc(N3CC[C@H](O)C3)ccc21	TDP1 cell CPT inconclusive, DT40 TDP1 no CPT inconclusive (no result: SW480 rereplic, MCF10A rereplic, BCR signal inh)
Cc1cc2c(cc1C)/C(=N/NC(=O)c1ccccn1)CCC2	TDP1 cell CPT inconclusive, MCF10A rereplic inconclusive, DT40 TDP1 no CPT 23µM, BCR signal inh inconclusive
Clc1cccc(CSc2nnc(-c3c[nH]c4ccccc34)o2)c1	TDP1 cell CPT inconclusive, MCF10A rereplic 11µM, DT40 TDP1 no CPT inconclusive, BCR signal inh inconclusive
O=C(OCc1cccc(C(F)(F)F)c1)c1ccc[nH]c1=O	none
COc1ccc(CCNC(=O)c2ccc(Cn3c(=O)c4ccccc4n(Cc4cccc(F)c4)c3=O)cc2)cc1OC	TDP1 cell CPT 16.4µM, DT40 TDP1 no CPT 16.4µM (no result: IL-1B inflam inh, SW480 rereplic, MCF10A rereplic, BCR signal inh)
COc1ccc(C(=O)C2CCCN(C/C=C/c3ccccc3OC)C2)c(OC)c1 (configuration not stated)	IL-1B inflam inh inconclusive, TDP1 cell CPT 21µM, SW480 rereplic inconclusive, DT40 TDP1 no CPT 2.6µM, BCR signal inh inconclusive
CC(=O)NCCNC(=O)c1ccc(Cn2c(=O)[nH]c3ccsc3c2=O)cc1	none
C/C(=N\NC(=O)C1CC1(c1ccccc1)c1ccccc1)c1cccc([N+](=O)[O-])c1 (configuration not stated)	TDP1 cell CPT inconclusive, DT40 TDP1 no CPT 7.3µM
CON(c1nc(Cl)nc(N(C)C)n1)S(=O)(=O)c1ccccc1Cl	DT40 TDP1 no CPT inconclusive, BCR signal inh inconclusive
c1ccc(-c2nc(N3CCCCCC3)c3ccccc3n2)nc1	IL-1B inflam inh -84.3, TDP1 cell CPT 2.06µM, MCF10A rereplic inconclusive, DT40 TDP1 no CPT 2.31µM, BCR signal inh inconclusive
Cc1ccc(NC(=S)NCCc2ccccc2)c(C)c1	TDP1 cell CPT inconclusive, SW480 rereplic inconclusive, DT40 TDP1 no CPT inconclusive
COc1cccc(N(CC(=O)N2CCN(c3ccccc3OC)CC2)S(C)(=O)=O)c1	DT40 TDP1 no CPT inconclusive
COc1ccc(CCN(Cc2cc3cccc(C)c3[nH]c2=O)C(=O)NC2CCCCC2)cc1OC	IL-1B inflam inh -68.2, TDP1 cell CPT inconclusive, DT40 TDP1 no CPT inconclusive, BCR signal inh inconclusive
COc1ccc(CC(=O)N/N=C\c2cc(Br)c(O)c(Br)c2)cc1	none
CC(C)c1ccc(NC2CCCN(C(=O)C3=NN(C)C(=O)CC3)C2)cc1 (configuration not stated)	none
O=C(c1ccco1)N(CCC(c1ccccc1)c1ccco1)Cc1ccccc1 (configuration not stated)	TDP1 cell CPT inconclusive, MCF10A rereplic inconclusive, DT40 TDP1 no CPT inconclusive, BCR signal inh inconclusive
